# This is part of a sample that, as a whole, favours compounds with a hit. Of some 83,000 tested, about 20% had one in any assay.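 Growth was measured after 48 h exposure to one concentration of compound in 96-well plates. Values under 10 count as active.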 Values without a mark were called inactive. The source made the active and inactive calls.
# System: HCT-116 colon
# Assay: NCI-60 one-dose screen, 48 h (100 = growth as untreated, 0 = no growth, -100 = all killed)
# Details: 10 µM unless noted
row,Structure (SMILES),growth
1,COc1ccc(-n2sc(=O)n(Cc3ccc(COC(=O)C(C)c4ccc(CC(C)C)cc4)cc3)c2=O)cc1 (stereo not given),-31.9% (active)
2,C=C(C)C1CCC(=C)C2CCC3(C)OC12/C=C(/COC(C)=O)CCC3O (stereo not given),103%
3,CCN(CCO)CC(=O)c1cc(Cl)cc(Cl)c1Cl,98.9%
4,CNC=O,95.8%
5,O=[N+]([O-])c1ccc(-c2cc3c(Nc4ccc(OCc5cccc(Cl)c5)c(Cl)c4)ncnc3s2)cc1,52%
6,Cc1nn(Cc2ccccc2)cc1C(=O)Nc1sc2c(c1C(N)=O)CCC(=O)C2,6.74% (active)
7,CCOC(=O)c1c2c(c(C)n1C)-c1nn(Cc3ccc(OC)cc3)cc1CC2,84.4%
8,Cc1nc(Nc2ccc(NC(=S)Nc3ccccc3)cc2)c2ccccc2n1,101%
9,CCC(C)NCc1ccccc1 (stereo not given),91.8%
10,O=C(Nc1ccc(N2CCCCC2)c(Cl)c1)c1ccc(Br)o1,84.3%
